For some of these results: Measured potencies and affinities stand elsewhere.
Columns and labels:
Design in all cases: scale not given: direction of the effect not stated beside the values
[1] = target: Protein translocase subunit SecA (Escherichia coli (strain K12)) (UniProt P10408); assay: Assay to Identify E. coli SecA ATPase Inhibitors; format: functional; conditions: 30 µM
[2] = target: T1, Ubiquitin-activating enzyme e1, putative (Leishmania donovani (strain BPK282A1)) (UniProt E9BSI1); assay: Leishmania donovani Ubiquitin Activating Enzyme (LdE1); format: functional; conditions: 30 µM
T1 sequence (whole entry): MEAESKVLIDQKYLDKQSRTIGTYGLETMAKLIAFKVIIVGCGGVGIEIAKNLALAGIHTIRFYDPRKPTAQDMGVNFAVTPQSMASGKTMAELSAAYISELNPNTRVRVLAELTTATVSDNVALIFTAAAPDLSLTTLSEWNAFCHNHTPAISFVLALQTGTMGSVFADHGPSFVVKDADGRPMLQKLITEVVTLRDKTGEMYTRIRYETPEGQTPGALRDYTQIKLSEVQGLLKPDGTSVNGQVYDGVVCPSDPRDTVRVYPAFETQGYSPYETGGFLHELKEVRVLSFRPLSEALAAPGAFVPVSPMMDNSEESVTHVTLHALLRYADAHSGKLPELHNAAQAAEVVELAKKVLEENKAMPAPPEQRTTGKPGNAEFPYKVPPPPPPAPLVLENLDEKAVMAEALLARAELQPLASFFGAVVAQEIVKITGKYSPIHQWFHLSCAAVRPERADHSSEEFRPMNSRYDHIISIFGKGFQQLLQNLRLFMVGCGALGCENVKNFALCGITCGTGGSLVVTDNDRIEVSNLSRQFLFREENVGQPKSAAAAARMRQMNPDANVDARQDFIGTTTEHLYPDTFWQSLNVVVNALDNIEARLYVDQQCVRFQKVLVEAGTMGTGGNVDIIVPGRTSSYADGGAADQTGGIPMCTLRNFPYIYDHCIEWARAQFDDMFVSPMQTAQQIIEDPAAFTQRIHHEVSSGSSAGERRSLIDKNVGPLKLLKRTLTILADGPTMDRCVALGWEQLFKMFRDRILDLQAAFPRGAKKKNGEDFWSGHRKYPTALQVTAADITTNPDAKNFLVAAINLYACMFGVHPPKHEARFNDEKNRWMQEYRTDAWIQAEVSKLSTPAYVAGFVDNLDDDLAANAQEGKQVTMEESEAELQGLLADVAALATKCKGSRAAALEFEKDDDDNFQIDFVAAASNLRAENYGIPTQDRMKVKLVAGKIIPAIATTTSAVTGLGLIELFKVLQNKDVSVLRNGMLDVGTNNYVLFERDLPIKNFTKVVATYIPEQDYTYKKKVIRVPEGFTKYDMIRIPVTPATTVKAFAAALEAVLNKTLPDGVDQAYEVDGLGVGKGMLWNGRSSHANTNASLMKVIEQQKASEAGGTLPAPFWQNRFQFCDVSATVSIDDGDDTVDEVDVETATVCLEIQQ

[3] = target: AMP-activated protein kinase, AMPK (Homo sapiens) (UniProt P54646+O43741+P54619+Q9UGJ0+Q9Y478+Q13131+Q9UGI9); assay: AMP-dependent Kinase enzyme assay. An in vitro enzyme assay that detects ADP turnover that is directly proportional to AMPK activity. This uses naive AMPK that is activated during the assay with MK-8722; format: functional; conditions: 30 µM
[4] = target: Sialic acid-binding Ig-like lectin 9 (Homo sapiens) (UniProt Q9Y336); assay: Hs-Siglec9 ALPHAscreen SOP 20170721; conditions: 10 µM
Trypanosoma cruzi = assay: Trypanosoma cruzi phosphomannomutase and mannose-1-phosphate guanylyltransferase assay; format: functional; conditions: 10 µM
[5] = target: T2, Arginase-2, mitochondrial (Homo sapiens) (UniProt P78540); assay: in vitro enzyme assay to detect the production of urea directly proportional to the activity of Arginase II; format: functional; conditions: 33.3 µM; also: in the data most compounds retested in dose-response had high values
T2 sequence (whole entry): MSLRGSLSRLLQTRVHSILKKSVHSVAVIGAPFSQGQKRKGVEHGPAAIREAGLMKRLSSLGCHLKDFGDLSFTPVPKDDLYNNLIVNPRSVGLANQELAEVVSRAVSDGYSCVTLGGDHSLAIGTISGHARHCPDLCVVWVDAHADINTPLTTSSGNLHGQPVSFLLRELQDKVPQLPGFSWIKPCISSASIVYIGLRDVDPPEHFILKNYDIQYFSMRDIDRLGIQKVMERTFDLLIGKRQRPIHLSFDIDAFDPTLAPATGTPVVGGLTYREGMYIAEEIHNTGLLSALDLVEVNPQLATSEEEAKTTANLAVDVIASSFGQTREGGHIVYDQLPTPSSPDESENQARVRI

[6] = target: T3, Proteasome subunit beta (Trypanosoma cruzi) (UniProt O96673); assay: Trypanosoma cruzi proteasome chymotrypsin-like activity (TcProtChymo) assay.; also: in the data most compounds retested in dose-response had high values; format: functional; conditions: 9.37 µM
T3 sequence (whole entry): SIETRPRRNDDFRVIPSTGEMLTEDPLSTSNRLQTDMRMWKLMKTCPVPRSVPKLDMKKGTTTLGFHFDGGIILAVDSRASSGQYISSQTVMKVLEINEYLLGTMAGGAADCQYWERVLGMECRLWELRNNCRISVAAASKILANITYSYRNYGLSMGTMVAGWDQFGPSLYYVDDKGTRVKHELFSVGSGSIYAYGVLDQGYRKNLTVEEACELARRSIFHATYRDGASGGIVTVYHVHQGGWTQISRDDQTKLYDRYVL

Homo sapiens = species: Homo sapiens; assay: To identify inhibition of the IFN signalling (Jak-Stat) pathway via expression of an eGFP reporter gene under the control of an IFN-stimulated response element (ISRE) containing MxA promoter.; format: functional; conditions: 30 µM
[7] = target: T4, Tyrosyl-tRNA synthetase, putative (Trypanosoma cruzi (strain CL Brener)) (UniProt Q4DSP6); assay: Trypanosoma cruzi tyrosyl tRNA synthetase (TcYRS) _High Tyrosine SOP; format: functional; conditions: 30 µM; also: in the data most compounds retested in dose-response had high values
T4 sequence (whole entry): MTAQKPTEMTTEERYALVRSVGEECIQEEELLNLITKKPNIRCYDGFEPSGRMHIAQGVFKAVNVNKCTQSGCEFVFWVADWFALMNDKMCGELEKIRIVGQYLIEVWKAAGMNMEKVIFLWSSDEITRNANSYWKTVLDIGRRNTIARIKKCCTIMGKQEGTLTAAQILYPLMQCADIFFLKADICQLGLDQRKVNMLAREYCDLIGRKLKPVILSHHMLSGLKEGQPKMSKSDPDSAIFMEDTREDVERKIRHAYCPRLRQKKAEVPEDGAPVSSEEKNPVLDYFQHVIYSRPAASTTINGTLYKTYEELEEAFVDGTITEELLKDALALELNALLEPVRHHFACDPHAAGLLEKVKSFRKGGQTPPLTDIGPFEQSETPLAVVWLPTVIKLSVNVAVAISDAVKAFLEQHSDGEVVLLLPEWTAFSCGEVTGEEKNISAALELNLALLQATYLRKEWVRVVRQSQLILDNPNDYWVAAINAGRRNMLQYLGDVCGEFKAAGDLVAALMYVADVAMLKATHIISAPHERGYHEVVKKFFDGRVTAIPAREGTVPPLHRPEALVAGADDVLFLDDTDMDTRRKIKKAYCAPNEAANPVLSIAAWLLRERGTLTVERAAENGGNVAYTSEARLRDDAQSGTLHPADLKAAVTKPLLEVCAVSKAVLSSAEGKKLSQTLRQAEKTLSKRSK

[8] = target: T4, Tyrosyl-tRNA synthetase, putative (Trypanosoma cruzi (strain CL Brener)); assay: Trypanosoma cruzi tyrosyl tRNA synthetase (TcYRS) SOP; format: functional; conditions: 30 µM
[9] = target: Chromo domain-containing protein 1 (Saccharomyces cerevisiae (strain ATCC 204508 / S288c) (Baker's yeast)) (UniProt P32657); assay: ScCHD-1 Enzyme Inhibition Assay; format: functional; conditions: 30 µM; also: in the data most compounds retested in dose-response had high values
Chain of Chromo domain-containing protein 1 (Saccharomyces cerevisiae (strain ATCC 204508 / S288c) (Baker's yeast)) (P32657 whole entry, the tested form may be a part): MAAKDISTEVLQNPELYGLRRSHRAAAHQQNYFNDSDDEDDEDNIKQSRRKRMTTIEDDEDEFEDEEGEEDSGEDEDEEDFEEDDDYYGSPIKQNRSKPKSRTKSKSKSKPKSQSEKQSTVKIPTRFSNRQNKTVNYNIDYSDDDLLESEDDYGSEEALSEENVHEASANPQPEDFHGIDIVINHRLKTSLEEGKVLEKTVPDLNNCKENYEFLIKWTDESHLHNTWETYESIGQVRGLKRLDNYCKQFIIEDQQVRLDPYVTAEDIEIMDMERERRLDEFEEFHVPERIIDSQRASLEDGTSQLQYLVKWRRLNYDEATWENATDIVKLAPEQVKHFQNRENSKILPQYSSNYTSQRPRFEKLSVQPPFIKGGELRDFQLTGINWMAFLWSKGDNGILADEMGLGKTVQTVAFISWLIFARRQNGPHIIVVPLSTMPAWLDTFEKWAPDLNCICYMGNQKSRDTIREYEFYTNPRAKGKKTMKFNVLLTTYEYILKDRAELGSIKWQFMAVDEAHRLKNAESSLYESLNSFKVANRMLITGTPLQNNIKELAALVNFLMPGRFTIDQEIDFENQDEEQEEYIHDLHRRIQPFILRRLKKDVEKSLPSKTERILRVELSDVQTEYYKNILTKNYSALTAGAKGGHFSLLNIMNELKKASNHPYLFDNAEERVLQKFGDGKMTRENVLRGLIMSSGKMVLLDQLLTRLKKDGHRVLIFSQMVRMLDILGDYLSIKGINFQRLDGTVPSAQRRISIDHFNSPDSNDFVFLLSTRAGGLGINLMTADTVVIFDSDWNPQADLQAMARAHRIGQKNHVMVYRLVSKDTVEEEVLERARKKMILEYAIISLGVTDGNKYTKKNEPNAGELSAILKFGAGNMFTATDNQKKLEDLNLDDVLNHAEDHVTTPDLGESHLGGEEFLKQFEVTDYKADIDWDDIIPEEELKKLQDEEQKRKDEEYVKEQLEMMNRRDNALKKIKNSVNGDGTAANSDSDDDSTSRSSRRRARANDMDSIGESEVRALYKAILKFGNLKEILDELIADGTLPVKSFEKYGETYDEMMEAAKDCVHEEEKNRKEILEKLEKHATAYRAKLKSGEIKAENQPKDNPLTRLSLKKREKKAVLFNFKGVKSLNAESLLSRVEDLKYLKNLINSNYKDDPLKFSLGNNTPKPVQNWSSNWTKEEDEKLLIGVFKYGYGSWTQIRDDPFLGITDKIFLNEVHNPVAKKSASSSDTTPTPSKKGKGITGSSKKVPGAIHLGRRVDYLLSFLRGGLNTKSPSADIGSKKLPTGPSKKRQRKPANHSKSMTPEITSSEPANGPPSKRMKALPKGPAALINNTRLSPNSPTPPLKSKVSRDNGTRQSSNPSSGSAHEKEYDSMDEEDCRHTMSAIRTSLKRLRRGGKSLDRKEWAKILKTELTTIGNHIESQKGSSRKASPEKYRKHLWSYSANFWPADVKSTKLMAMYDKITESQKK

Chain of Sialic acid-binding Ig-like lectin 9 (Homo sapiens) (Q9Y336 whole entry): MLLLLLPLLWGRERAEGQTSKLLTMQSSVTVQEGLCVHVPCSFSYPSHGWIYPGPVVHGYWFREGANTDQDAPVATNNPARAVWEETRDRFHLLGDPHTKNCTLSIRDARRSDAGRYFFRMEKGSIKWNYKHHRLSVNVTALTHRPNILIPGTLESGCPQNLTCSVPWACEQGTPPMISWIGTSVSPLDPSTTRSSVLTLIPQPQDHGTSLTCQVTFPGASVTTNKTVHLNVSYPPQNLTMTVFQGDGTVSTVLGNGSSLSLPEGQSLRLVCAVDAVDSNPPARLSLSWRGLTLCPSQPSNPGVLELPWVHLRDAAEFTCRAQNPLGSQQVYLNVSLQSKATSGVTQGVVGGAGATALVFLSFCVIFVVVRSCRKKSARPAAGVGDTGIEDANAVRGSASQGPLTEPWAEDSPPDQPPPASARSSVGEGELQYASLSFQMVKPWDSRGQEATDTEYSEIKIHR
Chain of Protein translocase subunit SecA (Escherichia coli (strain K12)) (P10408 whole entry): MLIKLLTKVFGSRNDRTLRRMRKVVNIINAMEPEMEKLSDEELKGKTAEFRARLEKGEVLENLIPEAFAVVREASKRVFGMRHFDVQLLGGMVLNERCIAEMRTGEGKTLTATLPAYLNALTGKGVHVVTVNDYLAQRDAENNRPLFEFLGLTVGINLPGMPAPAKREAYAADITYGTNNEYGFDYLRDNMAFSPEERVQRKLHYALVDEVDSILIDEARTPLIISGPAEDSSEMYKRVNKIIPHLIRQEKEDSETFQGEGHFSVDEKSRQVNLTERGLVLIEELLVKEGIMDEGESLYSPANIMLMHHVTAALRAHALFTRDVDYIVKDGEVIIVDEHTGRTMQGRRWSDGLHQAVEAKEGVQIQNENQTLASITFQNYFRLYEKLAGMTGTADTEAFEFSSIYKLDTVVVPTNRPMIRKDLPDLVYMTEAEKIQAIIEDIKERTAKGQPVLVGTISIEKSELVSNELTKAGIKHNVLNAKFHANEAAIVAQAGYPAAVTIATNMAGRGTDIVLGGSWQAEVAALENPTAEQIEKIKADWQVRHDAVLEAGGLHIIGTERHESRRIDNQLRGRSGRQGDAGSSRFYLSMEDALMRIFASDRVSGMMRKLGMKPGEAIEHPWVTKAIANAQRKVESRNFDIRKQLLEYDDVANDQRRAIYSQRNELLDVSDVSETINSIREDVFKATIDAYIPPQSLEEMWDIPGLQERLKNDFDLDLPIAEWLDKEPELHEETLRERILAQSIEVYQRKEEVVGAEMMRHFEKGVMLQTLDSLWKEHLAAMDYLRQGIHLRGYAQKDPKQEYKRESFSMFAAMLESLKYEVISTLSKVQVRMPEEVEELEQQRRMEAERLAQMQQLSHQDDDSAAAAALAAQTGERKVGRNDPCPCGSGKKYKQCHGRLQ

| SMILES | Percent Effect [1] [%] | Percent Effect [2] [%] | Percent Effect [3] [%] | Percent Effect [4] [%] | Percent Effect (Trypanosoma cruzi) [%] | Percent Effect [5] [%] | Percent Effect [6] [%] | Percent Effect (Homo sapiens) [%] | Percent Effect [7] [%] | Percent Effect [8] [%] | Percent Effect [9] [%] |
| --- | --- | --- | --- | --- | --- | --- | --- | --- | --- | --- | --- |
| COC(=O)c1cc(C(=O)N2CCOCC2(C)C)n(-c2ccccc2)n1 | -2.65 | 7.89 | 4.52 | 4.64 | 6.2 | -6.13 | 0 | -3.57 | 4.41 | 17.1 | -9.02 |
| Cc1nc(CN2C(=O)C[C@H]3[C@H]2CCN3C2CCOCC2)cs1 | -2.26 | 11 | -0.758 | 4.06 | 0.595 | -2 | 8.3 | -4.37 | 3.12 | 11.1 | -3.21 |
| C=C(Cl)CN1CCC(C(=O)c2cc(F)ccc2F)CC1 | -2.54 | -13.2 | 5.79 | -1.3 | 4.32 | -0.766 | -1.67 | 5.08 | 0.49 | 4.88 | 6.62 |
| COC(=O)N1CCCN(C(=O)NCc2ccc(Cl)s2)CC1 | -1.83 | 16.5 | 4.69 | -2.7 | 0.308 | -4.09 | 12.9 | 19.3 | 7.29 | 15.2 | -27.7 |
| O=C1[C@H]2CC[C@H](CN(S(=O)(=O)c3ccccc3)C2)N1Cc1cscn1 | -9.05 | 5.48 | 3.4 | -0.832 | -1.59 | -2.4 | -4.02 | 27.2 | -1.04 | -1.24 | 2.37 |
| CCc1nccn1C1CCCN(C(=O)c2cc3nc(C)ccc3o2)C1 (stereo not given) | -7.55 | 8.11 | -3.48 | 4.87 | -6.7 | -4.81 | 4.87 | 32.4 | 3.45 | 3.7 | 0.188 |
| Cc1cc(=O)[nH]c(NCCNC(=O)C(c2ccc(F)cc2)N(C)C)n1 (stereo not given) | 4.65 | 11 | 0.926 | 2.46 | -9.72 | -10.8 | 17.4 | 21.7 | 8.33 | 16.1 | -5.31 |
| N#Cc1cc(NC(=O)c2ccccc2)ccc1N1CCC(O)CC1 | -0.198 | 10.8 | -7.93 | 6.67 | 2.51 | 9.05 | 10 | -5.21 | 1.59 | 9.76 | -2.82 |
| Cc1nn(C)cc1CN1CCC(C2Nc3ccccc3S(=O)(=O)N2)CC1 (stereo not given) | -3.36 | 6.76 | 11.9 | 2.59 | -1.78 | 0.232 | 7.49 | -1.1 | 6.45 | 14.3 | -9.41 |
| COCCCn1ccnc1-c1cnc(OC)nc1 | -0.0522 | 5.41 | -3.25 | 0.687 | -0.386 | -3.33 | 21.6 | -18.9 | 6.88 | 4.88 | -3.88 |
| Cc1cc(Nc2nc(C)cs2)nc(C2CCCCN2CCO)n1 (stereo not given) | -0.14 | 1.35 | -0.107 | -8.52 | 7.12 | -5.34 | 13.9 | -9.01 | 4.3 | 11.7 | -23.2 |
| Cc1cccc(OCCC(=O)N2CCN(S(=O)(=O)N(C)C)CC2)c1C | 1.47 | 22.8 | -5.81 | -9.44 | 0.661 | -3.42 | 8.93 | 39.5 | 4.43 | 16.5 | -13.5 |
| CCCc1nc(N2Cc3cnn(Cc4ccc(F)cc4)c3C2)no1 | -3.65 | 5.33 | 7.03 | 2.42 | -2.04 | 2.6 | 14.1 | 19.7 | 4.92 | 11.1 | -7.25 |
| O=C(COCc1nc(-c2ccncc2)no1)N1CCCC1 | -2.71 | 10.4 | 5.42 | 6.86 | 4.42 | -110 | 7.32 | -13.8 | 5.38 | 13.6 | -4.16 |
| CC(C)c1nc2c(n1C)CCN(Cc1nc(-c3cccs3)no1)C2 | -5.48 | -5.41 | 8.78 | 3.18 | 1.21 | -1.66 | 2.33 | 0.809 | 6.93 | 11 | 9.28 |
| N#Cc1cccc(S(=O)(=O)NC2CCN(Cc3ccccc3)C2=O)c1 (stereo not given) | -2.71 | 12.7 | 0.264 | 4.28 | -4.44 | -6.84 | 2.21 | 1.05 | 3.45 | 11.4 | -7.32 |
| CN(C)C[C@H]1OC[C@@H]2CCN(C(=O)c3cccn3C)C[C@@H]21 | -3.89 | 0 | -8 | 19.3 | 4.59 | 9.18 | 6.44 | 4.8 | 6.45 | 13.6 | -6.04 |
| CNC(=O)c1cc2c(nc1NCC(C)C)CCN(S(=O)(=O)C1CC1)CC2 | -6.06 | 2.7 | 5.7 | -6.06 | -3.23 | -1.24 | -7.64 | -2.8 | 2.15 | 8.64 | -4.29 |
| Cc1nc(C)n(CC2CCCN2CC(=O)NCc2ccco2)n1 (stereo not given) | -0.786 | 2.74 | 1.19 | 4.18 | 0.979 | -1.36 | 13.8 | 6.45 | 1.07 | -2.5 | -3.99 |
| COc1ncccc1NC(=O)N1CCC(CN2CCOCC2)CC1 | 2.03 | 2.67 | -10.3 | 11.1 | 5.55 | 17.7 | 7.15 | -13.1 | 2.73 | 6.17 | 0.459 |
